Potency and affinity values are given separately.
Each compound was assayed against Kelch-like ECH-associated protein 1 (Homo sapiens) + Nuclear factor erythroid 2-related factor 2 (Homo sapiens) (UniProt Q14145+Q16236) (assay: disruptors of Keap1 binding to Nrf2 peptide – biochemical, fluorescence polarization, cherry-picked samples, dose response (AID 588683;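 note: Kelch domain of Keap1 binding a fluorescein-labelled 9mer Nrf2 peptide; more negative means stronger inhibition of peptide binding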)). Details: plate reader; series mostly up to 26 µM; activity change, negative = inhibition: at the top concentration; call rule not given here.
Sequence of Kelch-like ECH-associated protein 1 (Homo sapiens) + Nuclear factor erythroid 2-related factor 2 (Homo sapiens) (Q14145 whole entry, looked up, the tested form may be a part): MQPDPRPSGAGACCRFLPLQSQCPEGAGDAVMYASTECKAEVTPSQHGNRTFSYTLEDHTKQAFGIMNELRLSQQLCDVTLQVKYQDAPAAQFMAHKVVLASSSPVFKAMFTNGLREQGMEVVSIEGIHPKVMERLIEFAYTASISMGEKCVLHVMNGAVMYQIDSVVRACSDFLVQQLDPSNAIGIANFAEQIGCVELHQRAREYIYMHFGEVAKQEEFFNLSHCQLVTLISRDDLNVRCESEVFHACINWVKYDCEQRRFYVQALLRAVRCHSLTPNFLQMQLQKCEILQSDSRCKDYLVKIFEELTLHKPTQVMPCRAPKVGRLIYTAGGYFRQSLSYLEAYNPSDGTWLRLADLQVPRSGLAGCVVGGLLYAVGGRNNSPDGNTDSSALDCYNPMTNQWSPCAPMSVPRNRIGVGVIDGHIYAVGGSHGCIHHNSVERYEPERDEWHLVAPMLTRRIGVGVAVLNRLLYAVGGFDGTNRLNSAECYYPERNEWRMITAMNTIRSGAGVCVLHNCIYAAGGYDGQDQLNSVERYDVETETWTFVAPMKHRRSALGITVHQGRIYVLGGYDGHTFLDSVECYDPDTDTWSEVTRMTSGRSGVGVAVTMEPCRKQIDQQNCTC
Sequence of Kelch-like ECH-associated protein 1 (Homo sapiens) + Nuclear factor erythroid 2-related factor 2 (Homo sapiens) (Q16236 whole entry, looked up, the tested form may be a part): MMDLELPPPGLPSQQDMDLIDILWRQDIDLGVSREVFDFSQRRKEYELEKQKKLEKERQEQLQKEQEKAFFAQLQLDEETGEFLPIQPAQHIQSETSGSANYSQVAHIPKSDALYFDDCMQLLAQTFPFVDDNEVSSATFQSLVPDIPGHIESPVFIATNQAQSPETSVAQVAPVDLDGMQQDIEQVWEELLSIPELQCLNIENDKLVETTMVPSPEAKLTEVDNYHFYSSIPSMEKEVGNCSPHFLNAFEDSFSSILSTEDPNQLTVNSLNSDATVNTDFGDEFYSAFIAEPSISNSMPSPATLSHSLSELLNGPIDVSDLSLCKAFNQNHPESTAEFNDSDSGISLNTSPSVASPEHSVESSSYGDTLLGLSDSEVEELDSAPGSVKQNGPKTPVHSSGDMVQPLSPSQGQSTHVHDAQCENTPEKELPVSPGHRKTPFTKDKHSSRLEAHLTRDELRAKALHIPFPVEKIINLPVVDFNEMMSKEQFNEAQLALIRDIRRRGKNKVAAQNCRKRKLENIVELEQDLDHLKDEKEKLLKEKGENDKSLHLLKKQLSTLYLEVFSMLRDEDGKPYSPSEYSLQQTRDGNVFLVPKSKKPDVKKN

Activity change, negative = inhibition, inactive:
O=C(CSCC(=O)Nc1ccccc1)N/N=C/c1c(O)ccc2ccccc12 10.7%, CC1Cc2cc(/C=C3/SC(N4CCC(C(N)=O)CC4)=NC3=O)ccc2O1 (stereo not drawn) -0.857%, COC(=O)c1cccc(NC(=O)NC(=O)c2ccc(Cl)cc2)c1 -10%, COc1ccc(NC(=O)Cc2ccsc2)cc1S(=O)(=O)N1CCOCC1 -11.7%, O=C1C=CC(=O)c2c(O)c(N3CCN(CCOCCO)CC3)c(Br)c(O)c21 -12.2%, COc1ccc(C2=CC(c3ccco3)n3ncnc3N2)cc1 (stereo not drawn) -16.9%, Nc1c(Cl)ncnc1NCc1ccccc1 -12.4%, CC(C(=O)O)N1C(=O)/C(=C/C=C/c2ccco2)SC1=S (stereo not drawn) 14.5%, CSc1nsc2nc(=O)c(/C=C3\C=Nc4ccccc43)c(N)n12 20.7%, COC(=O)c1ccc(OC(=O)CN2C(=O)c3ccccc3C2=O)cc1 -6.97%, C=CCOc1ccc(CNc2ccc(NC(=O)CC(C)C)cc2)cc1OC -7.58%, CNS(=O)(=O)c1ccc2c3c(cccc13)C(=O)N2C -7.61%, CC(C)NC(=O)N(C)C[C@H]1Oc2ccc(NS(=O)(=O)c3cn(C)cn3)cc2C(=O)N([C@H](C)CO)C[C@@H]1C -2.06%, CCCc1cc(NC(=O)COC(=O)c2nccnc2N)n(-c2ccccc2)n1 0.425%, O=C(C1=NN(c2ccccc2)C2C(=O)N(c3ccccc3)C(=O)C12)c1ccccc1 (stereo not drawn) 13%, O=C1NC(c2cc(Cl)cc([N+](=O)[O-])c2O)Nc2ccccc21 (stereo not drawn) -16.2%, Cc1ccc(Cn2c(=N)c(C(=O)NC3CCCC3)cc3c(=O)n4ccccc4nc32)cc1 -7.84%, CCOc1cccc(C2C(C(=O)c3ccc(C)o3)=C(O)C(=O)N2c2nccs2)c1 (stereo not drawn) -21.9%, Cc1ccc(NC(=S)NCc2ccc(F)cc2)c(C)c1 17%, Cn1nc(C(=O)NNC(=O)Cc2ccc(S(=O)(=O)N3CCOCC3)s2)c2ccccc2c1=O 0.832%, N=c1c(C(=O)NC2CCCC2)cc2c(=O)n3ccccc3nc2n1Cc1ccccc1 -5.93%, Oc1ccc2c(c1)OCC1(O)Cc3cc(O)c(O)cc3C21 (stereo not drawn) -8.58%, CC(=O)Nc1ccc2c(c1)N(C(=O)CN(C)C)c1ccccc1CC2 -6.21%, COc1ccc(N=Nc2nc3ccc(Br)cc3n2C)cc1 -21.9%, N/C(Cc1cccc2ccccc12)=N\O -1.95%, N=c1c(C(=O)NCc2ccc(F)cc2)cc2c(=O)n3ccccc3nc2n1Cc1cccnc1 -11.4%, O=C(NNc1cc(Cl)ccc1Cl)c1cccs1 0.801%, N#C/C(=C\c1ccc[nH]1)C(=O)N1CCCCC1 -0.671%, Cc1ccc(S(=O)(=O)NCC(=O)OCC(=O)Nc2ccc3c(c2)OCCO3)cc1 -2.89%, CCOC(=O)C(C)(C)N(Cc1ccccc1C)S(=O)(=O)c1ccc(Cl)c([N+](=O)[O-])c1 -14.5%, O=c1[nH]c(-[n+]2ccccc2)c(/C=N/NC([S-])=Nc2ccccc2)s1 -0.642%, COc1ccc(C(=O)c2ccsc2N)cc1 -4.13%, Cc1cccc(NS(=O)(=O)c2ccc(C)c(C(=O)NCC(c3ccccc3)N(C)C)c2)c1 (stereo not drawn) 11%, Cc1ccc(C)c(N2CCN(C(=O)c3cc4ccccn4n3)CC2)c1 -1.58%, Cc1snc(S(=O)(=O)/C(C#N)=N/Nc2cccc(C(F)(F)F)c2)c1C#N 0.963%, O=C(Nc1ccccc1C(=O)N1CCCCCC1)c1ccc(F)cc1 -6.9%, O=C(CCCN1C(=O)/C(=C\c2ccco2)SC1=S)Nc1ccc(O)cc1C(=O)O 8.2%, COc1ccc(NS(=O)(=O)c2ccc(F)c(Cl)c2)cn1 -13.4%
